Bioassay records as filed in PubChem BioAssay.
WT yeast gro inh: growth inhibition of WT yeast, mitochondrial fusion screen. mitochondrial fusion phenotypic screen, WT strain. inhibition, % at 10 µM. hit rate 2.1% among 190,000; in the data active = inhibition above about 58%; tested in S. cerevisiae
TPT1 inh: C. albicans TPT1 enzyme inhibition | recombinant caTPT1, FP RNA substrate dephosphorylation | inhibition, % at 5 µM | hit rate 0.81% among 300,000;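 active = inhibition above the mean of all tested compounds plus 3 SD, set per screening campaign, cut at about 24% in these data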;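 note: plate controls were DMSO alone for no effect and ferristatin control at 100 nM for full effect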
Rtt109 HAT inh: blocks Candida albicans Rtt109/Vps75 acetyltransferase activity; hit rate 0.16% among 330,000; inhibition, % at 34.9 µM; AID 540336; Q5AAJ8; purified Rtt109/Vps75, ThioGlo CoA-SH fluorescence, 4 h;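 active = inhibition of at least 50% in every replicate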
Target sequence (Q5AAJ8 whole entry, looked up): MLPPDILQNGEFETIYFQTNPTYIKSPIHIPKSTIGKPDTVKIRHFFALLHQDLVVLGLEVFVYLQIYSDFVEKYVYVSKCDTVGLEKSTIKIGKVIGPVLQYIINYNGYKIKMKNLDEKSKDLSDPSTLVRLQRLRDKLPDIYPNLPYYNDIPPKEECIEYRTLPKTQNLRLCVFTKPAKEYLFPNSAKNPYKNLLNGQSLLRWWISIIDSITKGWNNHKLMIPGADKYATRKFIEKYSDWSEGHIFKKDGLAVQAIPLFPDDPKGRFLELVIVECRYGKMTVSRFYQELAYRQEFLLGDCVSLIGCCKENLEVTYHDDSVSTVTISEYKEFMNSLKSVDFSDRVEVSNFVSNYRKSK
PHOSPHO1 block: PHOSPHO1 (human) inhibition; Q8TCT1; inhibition, % at 13.3 µM; hit rate 1.1% among 290,000; recombinant PHOSPHO1, absorbance phosphatase assay; in the data active = inhibition above about 60%
Platelet DG rel: modulates dense granule release in human platelets | hit rate 0.22% among 300,000 | AID 1663 | human platelet-rich plasma, SFLLRN dense granule ATP release, luminescence | inhibition, %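 (compounds screened at 7.5 µM in platelet-rich plasma)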;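 active = mean replicate score, as percent of positive control, at or above 50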
SKKanGAS inh: inhibitors of SKKanGAS S. pyogenes growth in kanamycin (SK-promoter or general growth effect). BacTiter-Glo, 6 h. inhibition, % at 7.5 µM. hit rate 1.3% among 300,000;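 active = mean replicate score, as percent of positive control median, at least 50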;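 note: strain carries kanamycin resistance gene driven by streptokinase promoter and grows in 40 µg/ml kanamycin; loss of luminescence reflects streptokinase promoter inhibition or plain growth inhibition; 0% = median of DMSO wells and 100% = positive control at its reference dose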
TPT1 inh confirm: TPT1 (C. albicans) inhibition, confirmation | shares compounds with TPT1 inh | hit rate 74% among 2,400 | recombinant caTPT1, fluorescence polarization, RNase T1 coupled | inhibition, % at 5 µM | AID 2149;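 active = inhibition above the primary screen limit, the mean inhibition of all tested compounds plus 3 SD, cut at about 25% in these data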
RNase T1 inh: RNase T1 inhibition in TPT1 counter-screen. shares compounds with TPT1 inh. RNase T1 cleavage, fluorescence polarization, 1536-well. inhibition, % at 5 µM. hit rate 83% among 2,400;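 active = inhibition above the solvent-only control well mean plus 3 SD, limit set per screening run, cut at about 23% in these data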;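 note: plate controls were DMSO wells with enzyme for no effect and wells without RNase T1 for full effect; inhibitors block cleavage so intact labeled substrate keeps polarization high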
Target sequence (P00651 whole entry, looked up): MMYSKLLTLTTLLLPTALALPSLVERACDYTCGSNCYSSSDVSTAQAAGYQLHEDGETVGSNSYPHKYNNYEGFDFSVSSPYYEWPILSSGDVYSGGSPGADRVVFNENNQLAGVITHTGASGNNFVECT
Starred values were filed as active, the others as inactive; . = not tested or not shown. Shown are actives, neighbours in structure and some others; about 3.9% of the full set was active somewhere.

SMILES	WT yeast gro inh	TPT1 inh	Rtt109 HAT inh	PHOSPHO1 block	Platelet DG rel	SKKanGAS inh	TPT1 inh confirm	RNase T1 inh
COCCN(C(=O)COC(=O)c1ccc2[nH]c(C)c(C)c2c1)c1c(N)n(Cc2ccccc2)c(=O)[nH]c1=O	.	27.9*	35.4	.	12.7	-8.3	59.9*	70.9*
COc1cc(OC)c(OC)cc1/C=C/C(=O)c1ccc(NS(=O)(=O)c2ccc(C)cc2)cc1	4.2	78.3*	1.0	-4.6	18.1	37.1	85.8*	95.1*
CN(C)S(=O)(=O)c1ccc(C(=O)NNC(=O)C23CC4CC(CC(C4)C2)C3)cc1	.	.	-4.4	.	.	.	.	.
Cc1cc(SCc2ccc(Br)cc2)nc(=O)[nH]1	.	0.8	4.6	46.9	4.2	-2.6	.	.
Cc1ccc(/C=N\NC(=O)C2CC(=O)N(c3ccccc3)C2)o1 (centres undefined)	.	-0.5	-8.2	34.2	5.9	8.5	.	.
CSc1nsc(/C=C/Nc2ccc(Cl)cc2)c1C#N	14.0	31.5*	-6.9	33.1	-3.8	7.9	69.8*	81.8*
Cc1c(NC(=O)CSCc2ccco2)c(=O)n(-c2ccccc2)n1C	.	-1.6	1.6	18.4	-1.8	-19.5	.	.
O=C(CN1CCN(S(=O)(=O)c2ccccc2F)CC1)Nc1ccnn1C1CCCC1	.	.	-5.0	.	.	.	.	.
CCOC(=O)c1c(NC(=O)Cc2ccccc2)sc2c1CCN(C)C2	.	-0.3	-3.0	-16.0	1.1	-3.5	.	.
O=C(/C=C/N1CCOCC1)c1coc2ccccc12	-4.6	25.5*	24.4	23.1	-0.1	5.6	0.8	13.7
CN(C)c1ccc(/C=C/C(=O)c2cccc(Br)c2)cc1	-18.3	99.3*	-12.3	37.9	-4.9	-20.2	97.3*	94.5*
Cc1c(C(=O)O)sc2ncn(C)c(=O)c12	2.4	-3.2	-11.4	-7.3	5.1	-1.4	.	.
Cn1cc(C(=O)N/N=C/c2c(O)ccc3ccccc23)ccc1=O	1.8	56.6*	-5.3	26.7	-8.1	-4.8	69.9*	54.0*
CC(C)N1CCc2c(sc(NC(=O)c3ccc(S(=O)(=O)N4CCOCC4)cc3)c2C(N)=O)C1	11.6	36.1*	6.7	-2.3	6.8	-0.4	43.1*	55.6*
N#C/C(C(N)=O)=C1/SC(Cc2ccc(F)cc2)C(=O)N1c1ccccc1 (centres undefined)	.	27.7*	4.1	35.8	-3.6	4.7	4.0	5.0
CN1CCc2c(sc3c2C(=O)NC(c2ccc(-c4cccc(Cl)c4)o2)N3)C1 (centres undefined)	13.4	115.0*	-45.5	43.7	10.2	-1.1	111.0*	116.5*
CN(C)c1ccc(/C=N/N(CCC#N)C2=NS(=O)(=O)c3ccccc32)cc1	.	26.9*	3.0	37.3	3.8	11.0	8.5	16.8
N#Cc1c(N)n(-c2cccc(C(=O)O)c2)c2nc3ccccc3nc12	.	35.9*	-478.4	-0.8	15.8	-1.5	39.6*	49.4*
COc1ccccc1C1C([N+](=O)[O-])=CC([N+](=O)[O-])=CN1C (centres undefined)	-8.6	42.2*	-2.9	-0.3	-1.9	8.5	51.5*	60.8*
O=C(CN1C(=O)NC2(CCCC2)C1=O)NNC(=O)c1ccccc1F	.	.	2.2	.	.	.	.	.
O=C(C(Cc1ccccc1)n1cccc1)N1CCN(c2ccccc2)CC1 (centres undefined)	11.3	1.7	-12.3	2.1	1.3	1.3	.	.
COc1ccc(C2=NO[C@@H]3C(=O)N(C4CCCCC4)C(=O)[C@H]23)cc1OC	-6.5	1.7	4.0	6.4	-2.0	7.7	.	.
CCSC1=N/C(=C\C=C2/Oc3ccccc3N2CC)C(=O)S1	.	138.2*	5.6	13.9	2.1	-6.1	147.5*	143.2*
CCN(CC(=O)Nc1ccc(C(=O)OC)cc1)Cc1ccccc1	4.9	46.1*	22.9	29.2	1.4	8.7	8.0	9.5
O=C(O)C1Nc2c(O)cccc2C2C=CCC12 (centres undefined)	-0.9	15.2	-3.7	-5.8	.	.	.	.
SMILES	WT yeast gro inh	TPT1 inh	Rtt109 HAT inh	PHOSPHO1 block	Platelet DG rel	SKKanGAS inh	TPT1 inh confirm	RNase T1 inh
O=C1OC(c2ccccc2)Cc2cc(C(=O)N3CCN(c4ccc(F)cc4)CC3)ccc21 (centres undefined)	.	.	-5.6	.	.	.	.	.
O=C1/C(=C/c2ccc(O)c(O)c2)Oc2cc(O)ccc21	.	43.9*	-4.7	4.0	.	.	57.7*	66.7*
COc1ccccc1C1NC=C([N+](=O)[O-])C=C1[N+](=O)[O-] (centres undefined)	8.0	19.1	2.5	-0.3	-0.2	-1.7	.	.
COc1ccccc1N/C=C/c1onc(C)c1[N+](=O)[O-]	8.1	112.5*	-7.6	39.8	64.4*	9.0	96.5*	105.0*
O=c1oc2ccccc2cc1-c1nc2c(s1)CCc1ccccc1-2	0.3	11.8	-7.9	5.7	-3.9	-9.9	.	.
O=C(N/N=C/c1cccc(OCc2ccccc2)c1)c1cccs1	0.4	-0.5	-0.1	29.8	-2.1	-6.6	.	.
COc1ccc(N2CCN(C(=O)c3ccc4c(c3)NC(=O)C(CSCc3cccc(F)c3)N4)CC2)cc1 (centres undefined)	.	85.2*	.	-6.1	9.5	13.0	7.6	14.2
C=CCn1c(=O)/c(=C/c2ccc(O)cc2)s/c1=C(/C#N)c1nnc2n1CCCCC2	-18.4	118.5*	4.2	7.0	.	.	119.1*	116.1*
O=C1N/C(=C/c2ccc(N3CCOCC3)o2)C(=O)N1c1cccc(Cl)c1	7.5	81.8*	4.5	51.4	4.7	8.4	168.3*	166.0*
COc1cc(NC(=O)c2cccc(NC3=NC4CS(=O)(=O)CC4S3)c2)cc(OC)c1OC (centres undefined)	.	9.4	-1.6	22.8	1.9	1.6	.	.
O=C(O)Cc1sc(Nc2ccc(F)cc2)nc1-c1cccs1	22.3	68.2*	-0.7	-122.7	0.2	4.0	48.6*	63.3*
N#Cc1ccsc1NC(=O)c1cccc(-n2cnnn2)c1	.	47.7*	-3.3	18.4	-0.1	11.0	51.4*	64.4*
Cc1ccc(S(=O)(=O)CCc2nnc(NC(=O)C3CCCCC3)s2)cc1	.	-2.4	-15.2	28.5	-0.1	-2.0	.	.
CN(C(=O)c1ccc(NC(=O)Cc2ccc(NC(=O)C3CCCN(C(=O)C4CCC4)C3)cc2)cc1)C1CC1 (centres undefined)	.	.	1.5	.	.	.	.	.
Cc1cc2c(cc1C)C(c1cccc([N+](=O)[O-])c1)CC(=O)N2 (centres undefined)	15.5	52.9*	-3.6	-9.0	-7.9	4.5	18.7	31.6*
CN1CCS/C1=C/C=C1\SC(=S)N(CC(=O)O)C1=O	-4.1	168.8*	-2.6	20.8	-10.4	-1.3	180.2*	166.8*
Cc1c([C@@H]2C[C@H]3CN(Cc4cccc(Cl)c4)C(=O)[C@]34CCCN24)cnn1C	2.2	31.6*	-5.7	44.9	-6.4	-10.1	33.9*	47.7*
Cc1ccc(S(C)(=O)=O)cc1C(=O)OCC(=O)N(Cc1ccccc1)Cc1ccccc1	.	.	8.0	.	.	.	.	.
Cc1cc2oc(=O)cc(CN3CCCc4ccccc43)c2cc1C	7.2	48.4*	.	73.8*	0.2	9.7	43.3*	53.1*
